Laboratory results taken from ChEMBL document CHEMBL3433997, “St. Jude Leishmania screening dataset” (2016).

Target: Solute carrier family 2, facilitated glucose transporter member 1 (Homo sapiens) (UniProt P11166)
Assay: ST_JUDE_LEISH: Cytotoxicity at 2uM final concentration against transgenic Leishmania Mexicana promastigotes LmGLUT1 that are glucose transport deficient and complemented with the human glucose transporter GLUT1. Activity is measured by DNA content using SYBR green in vitro
Format: functional

Sequence of Solute carrier family 2, facilitated glucose transporter member 1 (Homo sapiens) (P11166 whole entry): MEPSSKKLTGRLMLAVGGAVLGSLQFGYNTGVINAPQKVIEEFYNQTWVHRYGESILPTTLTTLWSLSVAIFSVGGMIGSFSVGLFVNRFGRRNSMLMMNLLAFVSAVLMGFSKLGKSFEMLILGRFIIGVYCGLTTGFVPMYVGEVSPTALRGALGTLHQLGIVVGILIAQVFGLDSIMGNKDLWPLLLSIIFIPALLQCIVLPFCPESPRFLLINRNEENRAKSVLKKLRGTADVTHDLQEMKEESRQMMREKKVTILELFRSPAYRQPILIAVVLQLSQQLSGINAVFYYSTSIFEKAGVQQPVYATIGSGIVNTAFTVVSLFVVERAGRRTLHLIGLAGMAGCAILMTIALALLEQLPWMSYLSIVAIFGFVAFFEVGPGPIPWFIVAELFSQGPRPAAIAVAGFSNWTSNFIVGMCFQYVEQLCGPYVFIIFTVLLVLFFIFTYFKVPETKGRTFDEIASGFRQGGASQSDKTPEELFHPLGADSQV

SMILES | inhibition [%]
CS(=O)(=O)Nc1ccc2[nH]cc(C3CCN(CCCCCNC(=O)/C=C/c4ccc(Cl)c(Cl)c4)CC3)c2c1 | 3.05
CN(C)CCCNCc1ccc(-c2ccc(C(F)(F)F)cc2)cc1 | 5.63
Cc1nc(-c2ccc(-c3ccc(C(=O)Nc4ccc(Cl)c(N5CCN(C)CC5)c4)cc3)c(C)c2)no1 | 8.11
Cc1cc(NCCCN2CCCC2=O)n2c(nc3ccccc32)c1C#N | 0.96
CC1CN(c2ccc3occ(C(=O)Nc4ccc(-c5ccncc5)c(Cl)c4)c3c2)CC(C)N1C (stereo not given) | 5.54
CCCCCC(=O)N1CCOC(CCN2CCc3c(c4ccccc4n3C)C2)(c2ccc(Cl)c(Cl)c2)C1 (stereo not given) | 10.5
Nc1nc(N)c2c(Oc3ccc(Cl)c(Cl)c3)cccc2n1 | 0.48
CCC[C@@H]([C@@H](CC(C)C)C(=O)N[C@@H](CCC/N=C(/N)NS(C)(=O)=O)C(=O)Nc1nccs1)N(O)C=O | 7.57
CC(C)NCc1ccc(-c2ccc(CN3CCCC(c4ccccc4)C3)cc2)c(C(=O)NC2Cc3ccccc3C2)c1 (stereo not given) | 16.8
CC(Cc1ccc(NC(=O)c2ccc(CNCc3ccccc3)cc2)cc1)N(CCc1cccc(Cl)c1)C(=O)OC(C)(C)C (stereo not given) | 6.08
COc1ccccc1CNC(=O)c1ccc(N2CCN(c3ccncc3)CC2)cn1 | 7.32
O=C(C=Cc1ccc(-c2nc3ccccc3[nH]2)cc1)NC1CCN(Cc2ccccc2)CC1 | -1.19
O=C(Nc1cccc(Oc2ccccc2)c1)N[C@H]1CCN(Cc2ccc(OCCCN3CCCCC3)cc2)C1 | 3.58
Cc1cc(N[C@@H](Cc2ccccc2)C(=O)Nc2ccccc2)nc(NCCN2CCCC2)n1 | -2.01
Cc1cc(N2CCCCC2)nc2ccc(NC(=O)c3cncc(Br)c3)cc12 | 10.7
COc1ccc(C(C(=O)NC2CCN(C[C@H](O)c3ccnc4ccc(OC)cc34)CC2)N2CCN(c3ccc(F)cc3)CC2)cc1 (stereo not given in full) | 1.52
COc1ccc2c(C)cc(NCCCN(C)C)nc2c1 | 0.02
CN(C)CCn1c(N)c(-c2nc3ccccc3s2)c2nc(C#N)c(C#N)nc21 | 2.02
COc1ccc2nccc(NC(=O)OC3CCC(NCc4ccc5c(n4)NC(=O)CS5)CC3)c2c1 (stereo not given) | 4.53
Cc1ccc(NC(=O)c2ccc(NCCCN3CC(C)CC(C)C3)c([N+](=O)[O-])c2)cc1F (stereo not given) | 8.68

SMILES | inhibition [%]
O=[N+]([O-])c1ccc(C(O)CNCCc2ccccc2)cc1OCc1ccccc1 (stereo not given) | 14.1
O=c1c(NCCCN(Cc2ccc(F)cc2)c2ccccn2)c(NCc2cccnc2)c1=O | 1.33
Cn1nccc1C(=O)NCCNCc1ccc(-c2ccc(-c3nc4cc(F)ccc4[nH]3)cc2)cc1 | 1.91
O=C(Nc1ccc(OC2CCN(Cc3ccccc3)CC2)c(Cl)c1)c1ccc(F)cc1 | 2.05
CC(CNC1CCN(CCn2c(=O)ccc3ccc(F)cc32)CC1)c1ccccc1 (stereo not given) | -1.82
CC1(C)N=C(N)N=C(N)N1CCc1ccccc1 | 11.6
Cc1cc(OCCCN2CCC(NS(=O)(=O)c3ccc(Cl)c(Cl)c3)C2)c2ccccc2n1 (stereo not given) | 3.81
CC(C)(C)[C@@H](Nc1ccc(C#N)c2ccccc12)C(=O)NC1(Cc2ccc(O)c(Br)c2)CCCC1 | 2.05
O=C(NCc1ccc(C(=O)NCc2cccc3ccccc23)cc1)c1ccc(O)c(-c2ccc(Cl)c(Cl)c2)c1 | 0.64
CCOc1cc2c(cc1OCC)C(c1cc(OC)c(O)cc1Cl)NCC2 (stereo not given) | 2.01
O=C(Nc1cccc(-c2ccc(-c3nc4cc(C(F)(F)F)ccc4[nH]3)cc2)c1)c1csnn1 | 5.44
COc1cc(C(=O)N2CCN(C(C)C)CC2)ccc1CN(C)CCCN1CCN(c2cccc(Cl)c2Cl)CC1 | 0.76
CC1CN(Cc2cccc(-c3ccc(-c4nc5ccccc5[nH]4)cc3)c2)CC(C)O1 (stereo not given) | 3.06
O=C(Nc1ccc(N2CCCN(Cc3cccc(F)c3)CC2)cc1)c1ccc(F)cc1 | 4.73
CCc1cn2c3c(cc(C(=O)N[C@@H](Cc4cc(F)cc(F)c4)[C@H](O)CNC4CCOCC4)cc13)N(C)S(=O)(=O)CC2 | 0.86
COCCCNc1sc(S(=O)(=O)c2ccccc2)nc1S(=O)(=O)c1ccc(C)cc1 | -0.53
CCN(CC)CCCn1c(N)c(-c2nc3ccccc3[nH]2)c2nc(C#N)c(C#N)nc21 | 7.13
CC(C)NC(=O)c1cccc(-c2ccc(OCCN3CCCC3c3cc4ccccc4[nH]3)cc2)c1 (stereo not given) | 1.77
O=C(N[C@@H](CC1CCCCC1)C(=O)NCc1cccc(C(F)(F)F)c1)c1ccc(O)c(-c2ccc(Cl)c(Cl)c2)c1 | 1.91
COc1ccc(C(=O)N2CCC3(CC2)C(=O)N(CC(=O)NC2CCCCC2)CN3c2ccccc2)c(OC)c1 | 3.74
